Values joined by “and” are separate entries in the source; they are usually repeats but may differ in a detail not shown here. Equal values may be shown once. Inconclusive results are not listed. Some structures have more than one record in an assay (separate samples or runs), and their calls can disagree. Active and inactive are the calls of the source. The call rests on the fitted dose curve; in most records, active means well fitted inhibition curve with a large enough effect; inconclusive means small, poorly fitted or top-dose-only effect, or effect the other way; inactive means no such curve, though single readings can be large or run the other way.

Experimental findings from PubChem BioAssay AID489037 (National Center for Advancing Translational Sciences (NCATS), 2010) are described below.

In this test the target is Nuclear receptor ROR-gamma (Mus musculus) (UniProt P51450). The test is described as follows: Secondary confirmation assay for inhibitors of ROR gamma transcriptional activity. The note with it: Drosophila S2 Gal4-RORgamma UAS-luciferase reporter, 20 h; series mostly up to 92.2 µM; activity change, negative = inhibition: at the top concentration. The source says: NIH Molecular Libraries Probe Production Network [MLPCN] NIH Chemical Genomics Center [NCGC] MLPCN Grant: R03 DA026211-01 Assay Provider: Dan Littman, New York University Keywords: NIH Roadmap, MLPCN, MLI, MLSMR, qHTS, NCGC, qHTS, nuclear hormone receptor, retinoic acid-related orphan receptor, ROR gamma Assay Overview: The retinoic acid-related orphan receptor (ROR) gamma is a transcription factor that has a central role in the differentiation of Th17 cells, a subset of T helper cells that secrete the inflammatory cytokines IL-17, IL-17F, and IL-22. Th17 cells have been implicated in graft versus host disease, autoimmune disease and asthma. ROR gamma is induced in naive T helper cells in the presence of TGF-beta combined with IL-6, IL-21, or IL-23, and thereafter directs the expression of the Th17 lineage cytokines. To study the mechanism of action of ROR gamma, an insect cell-based assay was screened. This Drosophila Schneider cell line was stably transfected with two vectors: a gene expressing a fusion of the Gal4 DNA binding domain and ROR gamma transactivation domain under the control of the metallothionine promoter and a Photinus luciferase reporter regulated by the Gal4 binding site enhancer, UAS. […] Small molecule inhibitors of ROR gamma activity are detected by a decrease in luciferase reporter activity.
Chain of Nuclear receptor ROR-gamma (Mus musculus) (P51450 whole entry, looked up, the tested form may be a part): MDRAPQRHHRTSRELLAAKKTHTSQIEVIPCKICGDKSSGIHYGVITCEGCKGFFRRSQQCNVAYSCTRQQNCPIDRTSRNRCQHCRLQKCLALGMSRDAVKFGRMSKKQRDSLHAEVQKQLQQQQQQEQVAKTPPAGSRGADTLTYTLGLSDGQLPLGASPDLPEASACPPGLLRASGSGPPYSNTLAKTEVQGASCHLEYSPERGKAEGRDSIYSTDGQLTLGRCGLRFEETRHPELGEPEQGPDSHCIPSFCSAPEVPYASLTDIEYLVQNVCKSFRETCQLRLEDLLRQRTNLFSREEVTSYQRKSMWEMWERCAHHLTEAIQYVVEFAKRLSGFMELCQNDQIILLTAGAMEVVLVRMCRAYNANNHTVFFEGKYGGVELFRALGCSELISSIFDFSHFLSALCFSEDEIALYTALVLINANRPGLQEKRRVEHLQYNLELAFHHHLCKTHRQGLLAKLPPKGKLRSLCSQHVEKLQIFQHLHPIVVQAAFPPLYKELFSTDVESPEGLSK
Assay Protocol Summary: For screening, 600 cells in 4 uL/well were dispensed into white solid 1536-well plates (Grenier) using a solenoid-based dispenser. Following transfer of 23 nL compound or DMSO vehicle by a pin tool, the plates were incubated 1 hr at ambient temperature, and 1 uL/well copper sulfate (700 uM final concentration) was added. The plates were centrifuged 15 s at 1000 RPM and incubated 20 hr at ambient temperature. After addition of 1.5 uL Photinus luciferase detection reagent, the plates were incubated 10 min at ambient temperature and then read by an ViewLux (Perkin Elmer) to detect luminescence. Keywords: NIH Roadmap, MLPCN, MLI, MLSMR, qHTS, NCGC, qHTS, nuclear hormone receptor, retinoic acid-related orphan receptor, ROR gamma
For orientation: Reporter assays use an easily measured gene product as a stand-in for the process of interest.
Consider `COc1ccc(CNC(=O)[C@@H](NC(=O)C2CCN(C(=O)[C@@H]3CCCN3C(=O)OC(C)(C)C)CC2)C(C)C)cc1`, for which the “activity change, negative = inhibition” value is -21% (inactive).
Regarding `CN1CCN(C(=O)CCN2C(=O)/C(=C\c3ccccc3F)SC2=S)CC1`, the Potency was 18.2 µM (active).
Turning to `COc1ccc(-c2nnc(-c3ccc(N(C)C)cc3)o2)cc1`, the Potency was 1.29 µM (active).
On to `COc1cc(OC)c(C(CC(=O)N2CC(C)CC(C)C2)c2ccc3c(c2)OCO3)c(OC)c1` (stereo not given), for which the Potency was 4.57 µM (active).
The same measure, in the same setting: with `COc1cc(O)c(C(CC(=O)N2CC(C)CC(C)C2)c2ccc3c(c2)OCCO3)c(OC)c1` (stereo not given) the figure was 0.645 µM (active); with `CCOc1ccc(-c2cc(CCCC(=O)NCc3cccnc3)no2)cc1`, 0.724 µM (active).
`COc1cc(OC)c(C(CC(=O)N2CC(C)CC(C)C2)c2ccc3c(c2)OCO3)c(OCC#N)c1` (stereo not given): the Potency was 7.24 µM (active).
On the same count and under the same terms, the figure for `Cc1ccc(C)c(/C=N/n2cc(-c3ccccc3)[nH]c2=S)c1` is 0.575 µM (active); for `COc1cc(O)c(C(CC(=O)N2CC(C)CC(C)C2)c2ccc(O)cc2)c(OC)c1` (stereo not given) it is 2.04 µM (active).
On the same count and under the same terms, the figure for `Cc1cc(C)nc(-n2nc(C)cc2NC(=O)CNC(C)c2ccccc2)n1` (stereo not given) is 5.75 µM (active); for `Cc1ccc(OCCCC(=O)Nc2nc3ccccc3[nH]2)cc1` it is 7.24 µM (active).
On to `COc1cc(O)c(C(CC(=O)N2CCCC(C)C2)c2ccc(-c3ccccc3)cc2)c(OC)c1` (stereo not given), for which the “activity change, negative = inhibition” value is -26% (inactive).
In the case of `COc1ccccc1C(CC(=O)Nc1ccc(F)cc1)c1ccccc1` (stereo not given), the “activity change, negative = inhibition” value was -21% (inactive).
As for `COc1cc(O)c(C(CC(=O)N2CCCC(C)C2)c2ccc3c(c2)OCO3)c(OC)c1` (stereo not given), the Potency was 3.63 µM (active) and 3.23 µM (active).
In the case of `COc1cc(O)c(C(CC(=O)N2CCC(C)CC2)c2ccc(OC)c(OC)c2)c(OC)c1` (stereo not given), the “activity change, negative = inhibition” value was -29.8% (inactive).
Regarding `COc1cc(O)c(C(CC(=O)N2CCC[C@@H](C)C2)c2ccc3c(c2)OCO3)c(OC)c1` (stereo not given in full), the Potency is 5.12 µM (active) and 22.9 µM (active) and inactive.
In the case of `COc1ccc(C(CC(=O)N2CCCC(C)C2)c2c(O)cc(OC)cc2OC)cc1` (stereo not given), the Potency was 2.29 µM (active).
Consider `CCNC(=O)CCc1nc(-c2ccc(C(C)(C)C)cc2)no1`, for which the Potency is 0.512 µM (active).
Still for that read-out and setting: with `COc1cc(O)c(C(CC(=O)N2CC(C)OC(C)C2)c2ccc3c(c2)OCO3)c(OC)c1` (stereo not given) the figure was 1.29 µM (active); with `COc1cc(O)c(C(CC(=O)N2CCCC(C)C2)c2cccs2)c(OC)c1` (stereo not given), 7.24 µM (active).
Consider `CC1CCCN(C(=O)CC(c2ccc3c(c2)OCO3)c2ccc(O)cc2O)C1` (stereo not given), for which the “activity change, negative = inhibition” value was -7.31% (inactive).
As to `COc1cc(O)c(C(CC(=O)N2CCCC(C)C2)c2cccc3ccccc23)c(OC)c1` (stereo not given), the “activity change, negative = inhibition” value is -26.6% (inactive).
Take `COc1cc(O)c(C(CC(=O)N2CCC(Cc3ccccc3)CC2)c2ccc(OC)c(OC)c2)c(OC)c1` (stereo not given): the “activity change, negative = inhibition” value was 7.01% (inactive).
As to `CCOc1cccc(-c2cc(-c3n[nH]c(=S)n3CC)c3ccccc3n2)c1`, the Potency is 2.29 µM (active) and 1.82 µM (active).
Turning to `COc1cc(O)c(C(CC(=O)N2CCCC2)c2ccc3c(c2)OCO3)c(OC)c1` (stereo not given), the “activity change, negative = inhibition” value was -12.2% (inactive).
In the case of `COc1ccc2nc(NNC(=O)COc3ccccc3)sc2c1`, the Potency was 4.57 µM (active).
With `O=C(/C=C/c1ccc(S(=O)(=O)N2CCOCC2)cc1)NC(=S)Nc1ccc(N2CCOCC2)cc1`, the Potency was 2.04 µM (active).
Still for that read-out and setting: the entry for `COc1cc(O)c(C(CC(=O)N2CCC(c3ccccc3)CC2)c2ccc3c(c2)OCO3)c(OC)c1` (stereo not given) is “inactive”.
Still for that read-out and setting: the figure for `Cc1nn(-c2cc(C)c3ccccc3n2)c2c1C1C(C2)C1(C)C` (stereo not given) is 3.63 µM (active).
`COc1cc(O)c(C(CC(=O)N2CCCC(C#N)C2)c2ccc3c(c2)OCO3)c(OC)c1` (stereo not given): the “activity change, negative = inhibition” value was -20.7% (inactive).
Regarding `COc1cc(O)c(C(CC(=O)N2CCCC(CN3CCCCC3)C2)c2ccc3c(c2)OCO3)c(OC)c1` (stereo not given), the “activity change, negative = inhibition” value is -10.8% (inactive).
With `CC1=C(\C=C/C(C)=C/C=C\C(C)=C\C(=O)O)C(C)(C)CCC1`, the activity change, negative = inhibition was -12.4% [at 20 µM] (inactive).
In the case of `COc1cc(O)c(C(CC(=O)N2CCCC(C)C2)c2ccc3ccccc3c2)c(OC)c1` (stereo not given), the Potency was 5.75 µM (active).
Regarding `COc1ccc(C)c(O)c1C(CC(=O)N1CCCC(C)C1)c1ccc2c(c1)OCO2` (stereo not given), the Potency is 40.7 µM (active).
For `COc1cc(O)c(C(CC(=O)N2CCCC(C(=O)N3CCCCC3)C2)c2ccc3c(c2)OCO3)c(OC)c1` (stereo not given), the “activity change, negative = inhibition” value was 30% (inactive).
On the same count and under the same terms, the figure for `COc1cc(O)c(C(CC(=O)N2CCCC(C)C2)c2ccccc2OC)c(OC)c1` (stereo not given) is 0.544% (inactive); for `COc1ccc(C(CC(=O)N2CCCC(C)C2)c2c(O)cc(OC)cc2OC)c(OC)c1` (stereo not given) it is -12.9% (inactive).
On the same count and under the same terms, the figure for `COc1cc(O)c(C(CC(=O)NC2CCCc3ccccc32)c2ccc3c(c2)OCO3)c(OC)c1` (stereo not given) is 11.2% (inactive).
In the case of `COc1cc(O)c(C(CC(=O)N2CCCCC2)c2ccc3c(c2)OCO3)c(OC)c1` (stereo not given), the Potency was 20.4 µM (active).
Consider `Cc1cc(C)n(-c2nc(SCC(=O)O)c3c4c(sc3n2)CCCC4)n1`, for which the Potency was 9.11 µM (active).
